# Assay outcomes as filed in PubChem BioAssay.
# Rv3671c protease = inhibitors of M. tuberculosis serine protease Rv3671c; inhibition, % at 5.96 µM; P9WHR9; AID 2606; actives 0.048% (n = 320,000); in the data active = inhibition above about 38%;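 also: extracellular domain of Rv3671c used as enzyme; 0% = enzyme with DMSO and 100% = no enzyme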
# Target sequence (P9WHR9 whole entry, looked up, the tested form may be a part): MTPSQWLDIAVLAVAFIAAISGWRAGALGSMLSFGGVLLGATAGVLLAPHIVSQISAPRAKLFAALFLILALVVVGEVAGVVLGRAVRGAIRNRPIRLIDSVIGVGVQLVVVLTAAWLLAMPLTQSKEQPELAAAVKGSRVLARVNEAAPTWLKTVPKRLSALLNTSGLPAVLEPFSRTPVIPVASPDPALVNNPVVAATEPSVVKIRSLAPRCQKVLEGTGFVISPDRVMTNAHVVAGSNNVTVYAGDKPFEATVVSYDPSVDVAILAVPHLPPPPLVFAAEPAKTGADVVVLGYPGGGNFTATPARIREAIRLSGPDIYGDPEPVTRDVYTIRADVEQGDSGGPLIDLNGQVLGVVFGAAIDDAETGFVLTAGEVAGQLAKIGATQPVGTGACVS
# FBA Mtb inh = Mtb fructose-bisphosphate aldolase inhibition | P9WQA3 | purified M. tuberculosis FBA, fluorescence read-out | inhibition, % at 1 µM | actives 2.3% (n = 360,000);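 also: 0% = vehicle and 100% = reference inhibitor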
# FadD28 FP inh = M. tuberculosis FadD28 bisubstrate binding inhibition; FadD28 bisubstrate probe binding, fluorescence polarization; inhibition, % at 12.5 µM; AID 588549; actives 0.22% (n = 360,000); in the data active = inhibition above about 8.5%, passing the limit was not always enough
# GDH-TPI counter-1 = inhibits GDH-TPI coupling enzymes, artifact for Mtb FBA screen. GDH-TPI coupled enzyme counterscreen, NADH absorbance. inhibition, % at 4.8 µM. actives 1.2% (n = 360,000); in the data active = inhibition above about 30%;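 also: 0% = DMSO wells and 100% = wells lacking the enzyme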
# Mtb UGM inh = inhibitors of M. tuberculosis UDP-galactopyranose mutase; purified UGM, fluorescence polarization probe displacement; inhibition, % at 10 µM; actives 0.06% (n = 320,000); AID 504406; in the data active = inhibition above about 10%, passing the limit was not always enough
# Mtb bLac sens = beta-lactam sensitization of Mtb H37Rv; actives 0.27% (n = 330,000); inhibition, % at 25 µM; M. tuberculosis H37Rv growth with meropenem, percent inhibition; AID 434955; call rule not given here;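 also: growth measured after seven days incubation then overnight dye step; 0% = bacteria only wells and 100% = bacteria with antibiotic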
# Mtb FBA confirm = Mtb FBA inhibition, confirmed. actives 78% (n = 5,600). purified M. tuberculosis FBA, fluorescence read-out. inhibition, % at 1 µM. AID 651616. shares compounds with FBA Mtb inh;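 also: 0% = vehicle wells and 100% = reference inhibitor wells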
# GDH-TPI counter-2 = counter-screen for M. tuberculosis FBA inhibitors: GDH-TPI coupled enzyme inhibition; shares compounds with FBA Mtb inh; inhibition, % at 1 µM; GDH-TPI coupled enzyme counterscreen, fluorescence; actives 81% (n = 5,600); in the data active = inhibition above about 10%
# GDH-TPI DR = GDH-TPI dose response counter-screen for Mtb FBA; shares compounds with FBA Mtb inh; GDH-TPI coupled enzyme assay, fluorescence, artifact counterscreen; IC50, µM; actives 79% (n = 170); call rule not given here
# An asterisk follows results filed as active; . = not tested or not shown; + = active, no number. Compounds with a hit are over-represented: about 3.7% of the library has one in this group of screens. Rule as the data show it, unless noted: active = inhibition above about 27%; inactive = the rest.
SMILES,Rv3671c protease,FBA Mtb inh,FadD28 FP inh,GDH-TPI counter-1,Mtb UGM inh,Mtb bLac sens,Mtb FBA confirm,GDH-TPI counter-2,others
CCCCSc1nc2c([nH]1)c(=S)n(C)c(=O)n2C,.,-1,-1,28,.,.,.,.,
COc1ccc2sc(C)cc(=O)c2c1,.,107*,-1,15,.,.,88*,52*,
C(=C\c1nccc2c1[nH]c1ccccc12)/c1ccccc1,-40,91*,-7,7,0,100,11,0,GDH-TPI DR=1.1*
COc1ccc(-c2coc3c(C(=O)NCC4CCOCC4)cccc23)c(C)c1,.,7,-9,12,.,.,.,.,
CCOC(=O)C1(CCOc2ccccc2)CCN(C(=O)CCSC)CC1,2,0,-1,5,0,-2,.,.,
CCCCN(CC)CCNC(=O)c1cc2c(-c3ccc(Cl)cc3)nn(C)c2s1,-14,77*,-17,1,-2,99,5,-4,
CC(=O)N(C)C1(c2nnnn2CCOC(=O)Nc2ccc(Cl)cc2)CCCCC1,-11,52*,-5,-15,3,-6,13,4,
CC(C)Cc1nc2oc3c(NCC(C)O)ncnc3c2c2c1CCCC2 (stereo not drawn),-6,60*,-7,-2,3,8,+,+,
CC(C)C(=O)N1CCCC1(C)C(=O)Nc1ccc2c(c1)OCO2 (stereo not drawn),.,4,-1,4,.,.,.,.,
COc1ccc2oc(=O)c(C(=O)NCc3ccco3)cc2c1,4,65*,0,20,-1,7,-2,-5,
CCOc1ccc(C(=O)N[C@H](C(=O)N2CCN(c3ncccn3)CC2)C(C)C)cc1,.,-4,0,6,.,.,.,.,
O=C(Cc1ccccc1F)OCN1C(=O)c2ccccc2C1=O,-2,-1,.,-7,2,0,.,.,
CC(Oc1ccc(Cl)cc1Cl)C(=O)NCCN1CCOCC1 (stereo not drawn),-11,-2,0,1,0,-4,.,.,
CCCCn1c(N)c(C(=O)OCCOC)c2nc3ccccc3nc21,1,55*,-2,3,3,-2,31*,17*,
Cc1ccc(CN2CC(C(=O)Nc3ccc(C)c(S(=O)(=O)N4CCCCC4)c3)CC2=O)cc1 (stereo not drawn),.,3,-2,7,.,.,.,.,
O=C(COc1ccc2c(c1)oc(=O)c1ccccc12)NCC1CCC(C(=O)O)CC1 (stereo not drawn),-3,34*,-4,19,-1,1,90*,54*,
COCCCN1C(=O)C(CC(=O)NCCc2ccccn2)CC(C(=O)N2CCOCC2)=C1C (stereo not drawn),.,2,-3,6,.,.,.,.,
O=C(Nc1cccc(S(=O)(=O)N2CCCC2)c1)[C@@H]1O[C@H](CO)[C@@H](O)[C@H]1O,.,-5,-3,4,.,.,.,.,
CCCCNC(=O)C1(C)CCN1C(=O)c1cc(F)ccc1C (stereo not drawn),.,2,-2,-6,.,.,.,.,
O=C(Cc1ccc([N+](=O)[O-])cc1)Nc1cccc(C(=O)N2CCCCC2)c1,3,-2,-1,5,0,4,.,.,
O=C(/C=C/c1ccc2c(c1)S(=O)(=O)N(Cc1ccccc1)[C@H]2CC(=O)N1CCOCC1)N1CCOCC1,1,2,-1,14,-1,1,.,.,
O=C(OCc1ccccc1)N1CCCCC1c1c(Cl)cccc1Br (stereo not drawn),.,-4,-4,.,.,.,.,.,
COc1ccc(S(=O)(=O)N2CCN(Cc3ccc(OC)c(OC)c3)CC2)cc1,-4,29*,-1,7,-2,4,40*,42*,
CCCC(=O)Nc1nnc(/C=C/c2ccc(OC)cc2)s1,-3,11,-4,22,-3,-9,.,.,
CCOC(=O)c1cc(-c2ccccc2)sc1NC(=O)C(C)C,1,37*,-2,1,-1,10,125*,113*,
SMILES,Rv3671c protease,FBA Mtb inh,FadD28 FP inh,GDH-TPI counter-1,Mtb UGM inh,Mtb bLac sens,Mtb FBA confirm,GDH-TPI counter-2,others
CCn1cc(C(=O)NCCCN2CCC(C)CC2)c(=O)c2cc(S(=O)(=O)N3CCOCC3)ccc21,6,1,0,13,-2,-2,.,.,
Fc1ccc(NC(=S)SCc2ccc3c(c2)OCO3)cc1F,.,1,-2,9,.,.,.,.,
COC(=O)Nc1nnc(-c2ccccc2OC)s1,2,67*,-3,3,0,5,11,-3,GDH-TPI DR=3.2*
CCOC(=O)c1ccc(C(=O)OCC)c(NC(=S)Nc2ccc([N+](=O)[O-])cc2OC)c1,-2,31*,-3,19,0,1,-4,-6,
CC(C)OCCCNC(=O)c1c(N)n(CC2CCCO2)c2nc3ccccc3nc12 (stereo not drawn),-12,49*,2,5,-1,17,+,+,
CCCCn1nc(C(=O)NCC(=O)Nc2c(C)cccc2C)c2ccccc2c1=O,-15,4,0,-1,2,0,.,.,
O=C(NNC(=S)Nc1ccc(Cl)cc1Cl)c1ccncc1,6,-3,-2,13,1,93,.,.,
Nc1c(C(=O)NCCN2CCOCC2)c2nc3ccccc3nc2n1-c1cccc(F)c1,0,104*,-3,23,0,-8,-5,-6,
CC(C)COC(=O)C(C)Nc1n[nH]c(=S)[nH]c1=O (stereo not drawn),5,53*,-3,11,0,0,4,-3,
CCOc1ccc(NC(=O)COC(=O)C2COc3ccccc3O2)cc1 (stereo not drawn),.,0,-1,6,.,.,.,.,
C/C(=N\Nc1nc(-c2cc(C)ccc2C)cs1)c1cc2c(ccc3ccccc32)oc1=O,-7,29*,-2,12,-1,1,69*,43*,
OC[C@@H]1CN(Cc2ccc(-c3ccccc3)cc2)C[C@H](n2cnc3c(N4CCCC4)ncnc32)O1,.,-4,-2,7,.,.,.,.,
NNc1ccc2c(C(F)(F)F)cc(C(F)(F)F)nc2n1,3,30*,0,6,2,-2,80*,62*,
CCN(CC)CCN1C(=O)c2ccccc2NC1c1ccc(Br)cc1 (stereo not drawn),-5,84*,-1,10,2,-7,121*,101*,
CC(C)c1nc2oc3c(NCC4CCCO4)ncnc3c2c2c1CCC2 (stereo not drawn),0,57*,-3,9,0,43,181*,151*,
Cc1ccc(NC(=O)c2nc(S(=O)(=O)Cc3ccccc3C)ncc2Cl)cc1C,-32,1,-3,3,2,20,.,.,
COc1ccc(/C=C2\CCc3c2nc2ccccc2c3C(=O)O)cc1OC,-4,-4,2,17,3,23,.,.,
O=C(Nc1ccc(N2CCN(C(=O)c3ccccc3F)CC2)cc1)c1cncc(Br)c1,4,0,1,12,0,57,.,.,
CSc1nnc(-c2ccc(S(=O)(=O)N3CCOCC3)cc2)n1C,-2,23,0,-4,2,-5,.,.,
COc1ccc(/C=C/c2ccc3cccc(O)c3n2)cc1Br,3,-1,0,23,-1,78,.,.,
